Data from ChEMBL document CHEMBL1157539, “Thousands of chemical starting points for antimalarial lead identification” (Nature, 2010).
In all, about 13,000 compounds were measured (“IFI”: median about 4, highest 2% from about 17 on). This excerpt belongs to a sample that is enriched for the highest values.

test: GSK_TCMDC: Inhibition Frequency Index (IFI). The number of non-kinase HTS assays where a compound showed > 50 % inhibition, expressed as a percentage of the number of such assays in which the compound was tested; type: functional

| SMILES | IFI |
| --- | --- |
| O=C(Nc1ccc(Cl)cc1)c1ccc(CN2CCCN(Cc3cccc(Cl)c3)CC2)cc1 | 8.66% |
| CCC(C)c1ccc(NC(=O)Nc2ccnc3ccccc23)cc1 (stereo unspecified) | 10.2% |
| O=c1sn(-c2csc3ccccc23)c2ccccc12 | 18.5% |
| C[C@@H]1CC[C@H](NC(=O)[C@H](CC2CCCC2)NC(=O)N2CCNCC2)C(=O)CN1S(=O)(=O)c1ccccn1 | 5.93% |
| Cc1cc(N[C@@H](Cc2ccccc2)C(=O)NCc2cccc(F)c2)nc(NCCc2ccc(F)cc2)n1 | 9.09% |
| COc1ccc2ccccc2c1C=NN=c1cc(C)[nH]c2c(C)cccc12 | 1.48% |
| Cc1nc(-c2cccc(Nc3nccc(NCC(O)c4ccccc4)n3)c2)cs1 (stereo unspecified) | 24.1% |
| COc1ccc(NC(=O)Nc2ccc(C)c(-c3ccc(C(=O)Nc4ccncc4)cc3)c2)cc1 | 25.4% |
| C=CCN(C(=O)c1ccc(Cl)c([N+](=O)[O-])c1)c1nc(-c2ccccc2)cs1 | 3.39% |
| Nc1nccc2ccc(-c3ccnc(NCc4cccnc4)n3)cc12 | 5.56% |
| CC1(CCc2ccccc2)N=C(N)N(Cc2ccccc2)C(=O)C1c1ccc(Cl)c(Cl)c1 (stereo unspecified) | 19.2% |
| COc1ccc(N2CCN(CCCCNC(=O)c3ccc(NC(=O)c4cc(C(F)(F)F)cc(C(F)(F)F)c4)cc3)CC2)cc1OC | 3.51% |
| N=C(N)NN=Cc1ccccc1OCc1ccccc1Cl | 6.72% |
| CC1(C)CCC(C)(C)c2c1ccc(C1CCN(CCCCNC(=O)c3ccc(-c4ccc(Cl)cc4)cc3)CC1)c2O | 13.7% |
| CCN(CC)/C(=N\CCCCCC/N=C(\NC(=N)c1ccc(Cl)cc1)N(CC)CC)NC(=N)c1ccc(Cl)cc1 | 12.2% |
| CCCOc1ccc2ccccc2c1CNCCCCCCNCc1c(OCCC)ccc2ccccc12 | 17.6% |
| CCn1c(-c2nonc2N)nc2c(-c3cccc(NC(=O)Nc4ccccc4Cl)c3)ncc(OCCCN)c21 | 18.2% |
| Cc1ccccc1C(O)CNc1ccnc(Nc2cccc(C#N)c2)n1 (stereo unspecified) | 7.69% |
| N=C(N)c1ccc2[nH]c(SCc3ccccc3)nc2c1 | 0.94% |
| c1ccc2c(c1)cc(CNCCCN1CCN(CCCNCc3cc4ccccc4c4ccccc34)CC1)c1ccccc12 | 19.4% |
| C/C=C/C=C/C1=NCCc2cc(OCCC)ccc21 | 8.76% |
| COc1ccc2[nH]ccc(=NN=Cc3ccc(F)cc3)c2c1 | 2.22% |
| COc1cc2nc(-c3ccc(Br)cc3)cc(N)c2cc1OC | 11.1% |

| SMILES | IFI |
| --- | --- |
| COc1ccc(NC(=O)Nc2ccc(C)c(-c3ccc(C(=O)NCCN4CCCC4)cc3)c2)cc1 | 0% |
| O=C(Nc1ccc(F)cc1)c1cnc(N2CCN(c3ccncc3)CC2)c(Cl)c1 | 8.51% |
| COC(=O)c1cccc(CNCc2ccc(-c3ccc(-c4nc5cccc(C)c5[nH]4)s3)cc2)c1 | 7.55% |
| O=C(Nc1ccc(F)c(C(F)(F)F)c1)NC1CCN(CCCCCNC(=O)C2CC2c2ccc(Cl)c(Cl)c2)CC1 (stereo unspecified) | 18.5% |
| COc1ccc(CCNCCCCCNCCCc2ccc(Cl)cc2)cc1OC | 2.8% |
| CC1(C)N=C(N)N=C(Nc2ccc(Cl)cc2)N1 | 0.76% |
| CC(C)CNCc1ccc(OCc2cccc(COc3ccc(CNCC(C)C)cc3I)c2)c(I)c1 | 8.89% |
| FC(F)(F)COc1ccc(CNCCCCCCNCc2ccc(OCC(F)(F)F)c3ccccc23)c2ccccc12 | 21% |
| Nc1nc2c(ncn2COC(COCc2ccccc2)COCc2ccccc2)c(=O)[nH]1.Nc1nc2ncn(COC(COCc3ccccc3)COCc3ccccc3)c2c(=O)[nH]1 | 0% |
| Oc1ccc(CCNc2nc(NCCCOc3cccc(-c4ccccc4)c3)nc(N3CCNCC3)n2)cc1 | 18.8% |
| Cc1c(N=O)cc(C(C)(C)C)c(O)c1C(=O)Nc1ccc([N+](=O)[O-])cc1Cl | 25.2% |
| Fc1ccc2[nH]c3c(NCCCN4CCOCC4)ncnc3c2c1 | 0% |
| COc1ccc(-c2cccc(NC(=O)c3cccc(C#N)c3)c2)cc1CN1CCC(O)CC1 | 0% |
| Cc1ccc(C)c(NC(=O)Nc2ccc(C)c(-c3ccc(C(=O)Nc4ccncc4)cc3)c2)c1 | 14.1% |
| Cc1cccc2nc(-c3ccc(-c4ccc(NC(=O)Nc5ccc(Cl)cc5)cc4)s3)[nH]c12 | 5.94% |
| Fc1ccc(NC(S)=NN=Cc2ccccn2)cc1 | 7.48% |
| CN(C)CC(=O)Nc1ccc(-c2ccc3ccnc(N)c3c2)cc1 | 7.95% |
| COc1cc2nc(NCc3nc4ccccc4[nH]3)nc(N)c2cc1OC | 0% |
| FC(F)(F)c1cccc(CCNc2nccc(NCc3ccccc3Cl)n2)c1 | 8% |
| Cc1ccc(NC(=O)c2cnc(N3CCN(c4ccncc4)CC3)c(Cl)c2)cc1 | 11.9% |
| COc1ccc(O)c(C(=O)c2cc(C#N)c(=O)n(-c3ccc(Oc4ccccc4)cc3)c2)c1 | 3.52% |
| Cc1nc(-c2ccc(-c3ccc(NC(=O)c4coc5ccc(N6CC(C)N(C)C(C)C6)cc45)cc3)c(C)c2)no1 (stereo unspecified) | 4.08% |
| CC1(C)NC(N)=NC(=N)N1OCCCCOc1ccccc1 | 2.17% |
